KB-3-1 cytotox = qHTS assay for MDR1-selective chemotherapeutics: Primary screen using the parental adenocarcinoma cell KB-3-1; KB-3-1 viability, CellTiter-Glo ATP luminescence, 72 h; 400,000 compounds, 1.4% hits; Potency, µM (titrated, usually from 46.1 µM), hits mostly cytotoxic; note: nearly all actives have a fitted effect of over 60% in size
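72 h, 37 °C compound treatment of KB-3-1 parental cells; CellTiter-Glo added, 10 min, luminescence read. Data corrected against DMSO-only plates and normalized before curve fitting.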
HT1080-NT tox = qHTS for induction of synthetic lethality in tumor cells producing 2HG: qHTS for the HT-1080-NT fibrosarcoma cell line; HT-1080-NT fibrosarcoma viability, CellTiter-Glo ATP luminescence, 48 h; Potency, µM (doses to about 46.1 µM), most hits filed as cytotoxic; 360,000 compounds, 1.6% hits;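 note: NT is the 2HG producing partner of a matched IDH1 knockdown line; nearly all actives have a fitted effect of over 55% in size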
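Luminescent CellTiter-Glo readout after 48 hours of compound exposure at 37 degrees C defined viability of HT-1080-NT cells. Activity was normalized to DMSO wells and cell-free media wells; concentration-response curves were fitted and assigned curve classes.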
MCF10A rerep = A quantitative high throughput screen for small molecules that induce DNA re-replication in MCF 10a normal breast cells; 350,000 compounds, 2.9% hits; Potency, µM (titrated, usually from 46.1 µM), hits mostly activators; MCF 10A DNA re-replication, Hoechst nuclear intensity, 48 h; note: nearly all actives have a fitted effect of over 50% in size
KB-V1 cytotox = qHTS assay for MDR1-selective chemotherapeutics: Primary screen using the drug-selected MDR subline cells KB-V1; KB-V1 MDR cells viability, CellTiter-Glo, 72 h; Potency, µM (titrated, usually from 46.1 µM), usual class: cytotoxic; 400,000 compounds, 3.4% hits; note: nearly all actives have a fitted effect of over 60% in size
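Cytotoxicity toward P-gp-expressing KB-V1 cells was determined as loss of CellTiter-Glo luminescence after 72 h at 37 degrees C. Compounds were tested in quantitative HTS format across a concentration range, with curves fitted to normalized data.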
SW480 rerep = A quantitative high throughput screen for small molecules that induce DNA re-replication in SW480 colon adenocarcinoma cells; SW480 DNA re-replication, Hoechst DNA content imaging, 48 h; AID 624297, 2012; Potency, µM (highest dose often 46.1 µM), usual class: activators; 340,000 compounds, 1.8% hits; note: nearly all actives have a fitted effect of over 55% in size
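Quantitative HTS format with DMSO vehicle controls; 48 hr drug incubation at 37 C, then 40 min Hoechst staining and scanning imager measurement at 405 nm excitation.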
HT1080 IDH1KD tx = qHTS for induction of synthetic lethality in tumor cells producing 2HG: qHTS for the HT-1080-IDH1KD cell line. HT-1080 IDH1 knockdown viability, ATP luminescence, 48 h. Potency, µM (top dose mostly 46.1 µM), usual class: cytotoxic. 360,000 compounds, 2% hits
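Viability of IDH1-knockdown HT-1080 fibrosarcoma cells was assessed by CellTiter-Glo after 48 h at 37 °C with titrated compound; concentration-effect curves were classified by fit quality and response size.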
Hits are given with their value; - = inactive; ? = inconclusive; . = no result shown; [ ] = another dose, or the depositor's remark. An excerpt weighted towards active compounds, which were near 7.9% of everything screened. Calls come from the whole dose curve; as a rule, active = well fitted curve in the direction sought with a large enough effect; inconclusive = small, poorly fitted or top-dose-only effect, or another doubt; inactive = no such curve, though single readings can be large; an effect the other way counts as inactive or inconclusive.

SMILES	KB-3-1 cytotox	HT1080-NT tox	MCF10A rerep	KB-V1 cytotox	SW480 rerep	HT1080 IDH1KD tx
CC(=O)N(CCC(Cc1ccccc1)c1ccc2c(c1)OCO2)Cc1ccccc1F (configuration not stated)	-	-	?	-	-	-
C[C@H](NC(=O)c1nc[nH]c1C(=O)NC1CCN(C(=O)OC(C)(C)C)CC1)C(=O)OC(C)(C)C	-	-	-	-	0.16µM	-
CCOc1ccc(-c2nc(N)ncc2Oc2cccc(OC)c2)c(O)c1	?	-	-	?	-[9.22 µM]	?
COc1cc(/C=N/NC(=O)c2cncc(Br)c2)cc([N+](=O)[O-])c1O	?	16.4µM	-	?	4.11µM	-
COc1c(C)cc(Br)cc1C(=O)O	-	-	-	?	-	-
CC(=O)Nc1c(Cl)cc2c(c1Cl)Cc1cc(C#N)ccc1-2	1.2µM	-	-	0.92µM	-	-
Cc1ccc(C(C)C)cc1OCCCCN1CCCC1	-	-	?	21µM	-	-
O=Nc1ccc(O)c2ncccc12	20.6µM	11.6µM	-	23.1µM	?	?
COc1ccc(N2CC(C(=O)OCC(=O)c3ccccc3)CC2=O)cc1 (configuration not stated)	-	-	-	-	-	-
Cc1ccc(C(=O)N(CC(=O)NC2CCCC2)c2ccccc2C)s1	-	-	-	-	-	-
CN(C)C1CN(Cc2cn(Cc3cccc(Cl)c3)nn2)S(=O)(=O)C1 (configuration not stated)	-	-	.	?	.	-
CCNC(=O)c1cc2c(=O)n3cccc(C)c3nc2n(Cc2ccc(C)cc2)c1=N	?	-	?	?	2.06µM	-
CC(C)c1ccc(C(=O)N/N=C/c2cccc(Cl)c2Cl)cc1	-	-	-	-	-	-
COc1cc2c(cc1NCc1ccc3c(c1)OCO3)oc1ccccc12	?	-	-	-	-	-
C=C(NC(=O)C(=C)NC(=O)c1csc(C2=NC3c4csc(n4)C4NC(=O)c5csc(n5)C(C(C)(O)C(C)O)NC(=O)C5CSC(=N5)/C(=C/C)NC(=O)C(C(C)O)NC(=O)c5csc(n5)C3(CC2)NC(=O)C(C)NC(=O)C(=C)NC(=O)C(=C)NC(=O)C(C(C)C)NC2C=Cc3c(C(C)O)cc(nc3C2O)C(=O)OC4C)n1)C(N)=O (configuration not stated)	?	?	?	?	1.16µM	5.17µM
CCOC(=O)c1[nH]c(C)c(/C(O)=C2\C(=O)C(=O)N(CCCN3CCOCC3)C2c2cccs2)c1C (configuration not stated)	?	9.2µM	9.2µM	?	13µM	20.6µM
OC(CNC1CCCCCC1)COc1cccc2ccccc12 (configuration not stated)	?	20.6µM	-	20.6µM	18.4µM	?
COc1ccc(-n2c(=O)c(CCC(=O)N3CCN(c4cccc(OC)c4)CC3)nc3ccccc32)cc1	-	-	.	-	.	-
O=C(NCC(c1ccco1)N1CCc2ccccc21)C(=O)Nc1ccc(F)cc1F (configuration not stated)	4.6µM	?	4.1µM	4.1µM	?	?
Cc1cccc(N(CC(=O)Nc2ccccc2F)S(C)(=O)=O)c1	-	-	-	23µM	-	-
Cc1cc(C)cc(N2C(=O)CC(N3CCOCC3)C2=O)c1 (configuration not stated)	-	-	18µM	-	-	-
Cc1ccc(Cn2c(=O)c3ccccc3n3c(SCC(=O)N4CCCCC4C)nnc23)cc1 (configuration not stated)	-	-	-	8.2µM	-	-
O=C(CCN1C(=O)c2ccccc2C1=O)Oc1ccc2ccccc2c1	-	-	-	-	-	-
CCCOc1ccc(N2C(=O)C3C4C=CC(CC4)C3C2=O)cc1 (configuration not stated)	-	-	-	-	-	-
COc1ccc(/C=C2\SC(=O)N(CCCC(=O)Nc3ccc(C(=O)O)cc3)C2=O)cc1	-	-	.	-	.	-
SMILES	KB-3-1 cytotox	HT1080-NT tox	MCF10A rerep	KB-V1 cytotox	SW480 rerep	HT1080 IDH1KD tx
Cc1ccc(S(=O)(=O)N2CCCOC2CNC(=O)C(=O)NCCN2CCOCC2)cc1 (configuration not stated)	-	-	-	-	-	-
O=S(=O)(NCCSc1nnnn1-c1ccccc1)c1cccs1	-	-	-	16µM	-	-
CCN(CC)CCCNC(=S)N1CCN(c2nc3ccccc3n2CC)CC1	-	-	?	?	?	-
CCCS(=O)(=O)Nc1ccc(Nc2c3ccccc3nc3ccccc23)c(OC)c1	?	-	-	23.1µM	7.31µM	?
CC(C)(C)C(=O)NC(=S)Nc1sc2c(c1C#N)CCCCC2	-	-	?	-	-	-
CCn1cc(C2=NCC(C)O2)c2ccccc21 (configuration not stated)	-	-[9.24 µM]	-	-	?	?
CC(C)NC(=O)NC(=O)CSc1nnc(COc2ccccc2F)n1C(C)C1CC2CCC1C2 (configuration not stated)	?	?	13µM	-	?	?
COCCCN=C1NN=C(c2cc(C)n(Cc3ccco3)c2C)CS1	?	1.64µM	?	?	5.8µM	1.64µM
Cn1cc(CNCc2cnc3ccccn23)c(-c2ccc(Oc3ccccc3)cc2)n1	-	-	-	-	-	-
Cc1ccc(S(=O)(=O)N(C)c2ccc(C(=O)Nc3cccc(C)n3)cc2)cc1	-	-	?	?	-	-
CCc1ccccc1NC(=O)CN1CCN(C(=O)CNC(=O)c2ccc(-c3ccccc3)cc2)CC1	-	-[9.24 µM]	5.8µM	?	-	?
CCOc1cc(CNCCO)cc(Br)c1OCc1ccccc1	?	21µM	-	?	?	?
Cc1cc(NC(=O)NC(=O)c2ccccc2NC(=O)C(C)N)ccc1Oc1ncc(Br)cn1 (configuration not stated)	0.23µM	?	?	0.73µM	2.9µM	0.092µM
O=C1CSC(=Nc2ccc(F)cc2)N1	-	-	-	-	-	-
NS(=O)(=O)c1ccc(NC(=O)COC(=O)c2cnc(Cl)c(Cl)c2)cc1	-	-	-	?	-	-
COCCCNC(=O)Cc1c(C)c2cc3c(cc2oc1=O)OC(C)(C)CC3	-	-	-	-	?	-
CC(=O)N1CCC2(CC1)C/C(=N\NC(=S)Nc1ccc(C)cc1)c1cc(O)ccc1O2	?	?	23µM	-	-	?

Compound activity (PubChem)
